Source: PubChem BioAssay (NCI)
This is part of a sample that, as a whole, favours compounds with a hit. Of some 79,000 tested, about 15% had one in any assay. Values without a mark were called inactive. Calls of active or inactive are those of the source. No stated cut-off is given here; in the data, active means growth inhibition above about 70%; inactive means the rest.

What was measured:
[1] = NCI Yeast Anticancer Drug Screen. Data for the rad50 strain (AID 155);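 further: 0% = growth of vehicle-only cultures of the same strain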; conditions: S. cerevisiae rad50 strain growth inhibition, hits give high values
Procedure, shortened: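 Inhibition values express reduced yeast growth in compound-treated cultures relative to vehicle-treated controls.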

[2] = NCI Yeast Anticancer Drug Screen. Data for the mec2-1 strain (AID 157); conditions: S. cerevisiae mec2-1 strain, hits give high values
Procedure, shortened: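 Strain: mec2-1 (DNA repair/cell cycle alteration). Compound exposure, then growth measured; inhibition expressed relative to vehicle.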

[3] = NCI Yeast Anticancer Drug Screen. Data for the sgs1 mgt1 strain (AID 161);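 further: 0% = growth of cultures given vehicle only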; conditions: S. cerevisiae sgs1 mgt1 strain, hits give high values
Procedure, shortened: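 Read-out: growth inhibition vs vehicle controls. Cells: mutant yeast strain deficient in DNA damage repair.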

[4] = NCI Yeast Anticancer Drug Screen. Data for the cln2 rad14 strain (AID 165);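 further: 0% = growth equal to vehicle treated cultures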; conditions: S. cerevisiae cln2 rad14 strain, hits give high values
Procedure, shortened: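 Compounds are applied to the cln2 rad14 yeast strain, and growth is then compared with that of vehicle-treated cultures to give inhibition.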

[5] = NCI Yeast Anticancer Drug Screen. Data for the bub3 strain (AID 167); conditions: S. cerevisiae bub3 mutant strain, hits give high values
Procedure, shortened: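 Steps: expose the mutant yeast strain to compound; grow alongside vehicle-treated cultures; measure growth; express inhibition against the vehicle cultures.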

[6] = NCI Yeast Anticancer Drug Screen. Data for the mlh1 rad18 strain (AID 175); conditions: S. cerevisiae mlh1 rad18 strain growth inhibition, hits give high values
Procedure, shortened: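 Read-out is yeast growth inhibition, calculated against vehicle-only controls. The compound was applied to a strain engineered with DNA damage repair alterations.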

[7] = at 5.0 µM (retest, dose inferred, filed as 0.5)
[8] = at 50.0 µM (retest, dose inferred, filed as 5.0)

Row | SMILES | growth inhibition [1, 7] | growth inhibition [1, 8] | growth inhibition ([1]; at 50.0 µM) | growth inhibition [2, 7] | growth inhibition [2, 8] | growth inhibition ([2]; at 50.0 µM) | growth inhibition [3, 7] | growth inhibition [3, 8] | growth inhibition ([3]; at 50.0 µM) | growth inhibition [4, 7] [%] | growth inhibition [4, 8] | growth inhibition ([4]; at 50.0 µM) | growth inhibition [5, 7] | growth inhibition [5, 8] | growth inhibition ([5]; at 50.0 µM) | growth inhibition [6, 7] | growth inhibition [6, 8] | growth inhibition ([6]; at 50.0 µM)
1 | CN(C)/N=C(/CC(O)(C(F)(F)F)C(F)(F)F)c1ccc([N+](=O)[O-])cc1 | 25% | 20% | -4.65% | 19% | 11% | -8.95% | 19% | 22% | 35.6% | 12 | 12% | -18.6% | 15% | 7% | -12.9% | 25% | 21% | -16.4%
2 | Nc1ccc2c(c1)[nH]c(=O)c1cccc(Cl)c12 | -32% | 89% (active) | 96.1% (active) | -34% | 88% (active) | 55.3% | -39% | 80% (active) | 61.2% | -31 | 94% (active) | 63.9% | -52% | 90% (active) | 32.5% | -40% | 95% (active) | 93.1% (active)
3 | S=c1[nH]c2ccc(Cl)cc2s1 | -22% | 54% | 72.9% (active) | -2% | 69% | 65.8% | -13% | 92% (active) | 82.2% (active) | -60 | 31% | 83.8% (active) | -19% | 77% (active) | 42% | -19% | 91% (active) | 87.2% (active)
4 | Cc1occc1C(=S)Nc1ccc(Cl)c(C(=O)OC(C)C2CC2)c1 (stereo not given) | 9% | 59% | 58.1% | 16% | 48% | 39.9% | -1% | 46% | 78.8% (active) | -5 | 51% | 81.5% (active) | 6% | 56% | 77.1% (active) | 12% | 76% (active) | 63.5%
5 | CS(=O)(=O)OC1COC2C(I)COC12 (stereo not given) | -1% | 55% | 7.85% | 3% | 58% | -11.8% | -1% | 83% (active) | 1.85% | 5 | 30% | 13.7% | -1% | 83% (active) | 77.3% (active) | 2% | 84% (active) | 19.9%
6 | Cc1c(S(C)=O)[n+](=O)c2ccccc2n1[O-] (stereo not given) | 13% | 85% (active) | 32.9% | 0% | 93% (active) | 33.7% | 8% | 92% (active) | 35.9% | 2 | 40% | 7.75% | -2% | 89% (active) | -5.5% | 18% | 96% (active) | 58.6%
7 | N#CSCc1ccc(CSC#N)c(Cl)c1 | 10% | 93% (active) | 59.7% | 0% | 91% (active) | 40.4% | 18% | 91% (active) | 41% | 4 | 88% (active) | 60.8% | 11% | 98% (active) | 39.1% | 4% | 96% (active) | 93.3% (active)
8 | CCCCCCCCCN(CCCCCCCCC)CC(O)c1cc2c(c3ccccc13)CCCC2 (stereo not given) | 9% | 93% (active) | 99% (active) | 38% | 96% (active) | 91% (active) | 53% | 97% (active) | 99% (active) | 7 | 90% (active) | 98.9% (active) | 11% | 93% (active) | 95.8% (active) | 46% | 95% (active) | 98.8% (active)
9 | Cc1cc(C(C)(CC(C)C)c2ccc(O)c(C)c2)ccc1O | 99% (active) | 99% (active) | 91.1% (active) | 98% (active) | 99% (active) | 93% (active) | 97% (active) | 98% (active) | 93.2% (active) | 68 | 98% (active) | 92.5% (active) | 98% (active) | 97% (active) | 91.4% (active) | 100% (active) | 100% (active) | 91.3% (active)
10 | CCOC(=O)C(CCc1ccccc1[N+](=O)[O-])C(C)=O (stereo not given) | 4% | 61% | 78.9% (active) | 2% | 11% | 27.6% | -3% | 42% | 66.8% | -1 | 8% | -8.55% | -3% | 8% | 54% | -20% | 45% | 69.7%
